Measured values as given in the supplement of paper PMC10849652.
About 7,900 targets were measured; listed, in parts, are those with a hit and a random draw of the rest. About 0.6% of all pairs of compound and target were hits.

Tests used:
Assay in all cases: log2 fold change, soluble protein after heating vs DMSO (PISA); higher = thermal stabilisation; K562 cells, 10 uM, 30 min; active = over 0.2 and 3.5 SD of the protein, either way, in both replicates (recomputed)
bafetinib = compound: Cc1ccc(NC(=O)c2ccc(CN3CC[C@H](N(C)C)C3)c(C(F)(F)F)c2)cc1Nc1nccc(-c2cncnc2)n1 [bafetinib]
Procedure, shortened: (§1)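 Values are thermal stability changes relative to control samples and are taken from duplicates. They are stated as log2 fold changes. Before quantification by TMTpro 16plex LC-MS/MS with equalised channel sums, K562 cells at 2×10^6 cells/mL were treated with 10 μM compound for 30 min, heated in aliquots for 3 min across 48°C-58°C, pooled, extracted in PBS with 0.5% NP-40 at 4°C, and centrifuged at 21,000xg for 90 min to give the soluble supernatant.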

[1] = compound: Cc1cccc(CC(=O)N2CCc3c2ccc(-c2cn(C)c4ncnc(N)c24)c3F)n1
Procedure, shortened: as §1

nilotinib = compound: Cc1cn(-c2cc(NC(=O)c3ccc(C)c(Nc4nccc(-c5cccnc5)n4)c3)cc(C(F)(F)F)c2)cn1 [nilotinib]
Procedure, shortened: as §1

[2] = compound: Cc1nc(Nc2n[nH]c3c2CN(C(=O)N[C@H](CN(C)C)c2ccccc2)C3(C)C)c2sccc2n1
Procedure, shortened: as §1

dasatinib = compound: Cc1nc(Nc2ncc(C(=O)Nc3c(C)cccc3Cl)s2)cc(N2CCN(CCO)CC2)n1 [dasatinib]
Procedure, shortened: as §1

[3] = compound: Cc1ncc(-c2ccnc(Nc3ccc(S(C)(=O)=O)cc3)n2)n1C(C)C
Procedure, shortened: as §1

[4] = compound: Cn1cc(-c2ccc3c(c2)CCN3C(=O)Cc2cccc(C(F)(F)F)c2)c2c(N)ncnc21
Procedure, shortened: as §1

mubritinib = compound: FC(F)(F)c1ccc(/C=C/c2nc(COc3ccc(CCCCn4ccnn4)cc3)co2)cc1 [mubritinib]
Procedure, shortened: as §1

[5] = compound: NC(=O)Nc1cc(-c2cccc(F)c2)sc1C(=O)N[C@H]1CCCNC1
Procedure, shortened: as §1

[6] = compound: NC1(c2ccc(-c3nc4ccn5c(=O)[nH]nc5c4cc3-c3ccccc3)cc2)CCC1
Procedure, shortened: as §1

[7] = compound: NCC(=O)Nc1ccc(-n2nc(C(F)(F)F)cc2-c2ccc3c(ccc4ccccc43)c2)cc1
Procedure, shortened: as §1

entinostat = compound: Nc1ccccc1NC(=O)c1ccc(CNC(=O)OCc2cccnc2)cc1 [entinostat]
Procedure, shortened: as §1

vorinostat = compound: O=C(CCCCCCC(=O)Nc1ccccc1)NO [vorinostat]
Procedure, shortened: as §1

silmitasertib = compound: O=C(O)c1ccc2c(c1)nc(Nc1cccc(Cl)c1)c1ccncc12 [silmitasertib]
Procedure, shortened: as §1

[8] = compound: Cn1cc(-c2ccc3nnc(C(F)(F)c4ccc5ncccc5c4)n3n2)cn1
Procedure, shortened: as §1

tipifarnib = compound: Cn1cncc1[C@@](N)(c1ccc(Cl)cc1)c1ccc2c(c1)c(-c1cccc(Cl)c1)cc(=O)n2C [tipifarnib]
Procedure, shortened: as §1

[9] = compound: NC(=O)c1cnc(N[C@@H]2CCCC[C@@H]2N)nc1Nc1cccc(-n2nccn2)c1
Procedure, shortened: as §1

citarinostat = compound: O=C(CCCCCCNC(=O)c1cnc(N(c2ccccc2)c2ccccc2Cl)nc1)NO [citarinostat]
Procedure, shortened: as §1

[10] = compound: O=C1NC(=O)C(c2cnc3ccccn23)=C1c1cn2c3c(cc(F)cc13)CN(C(=O)N1CCCCC1)CC2
Procedure, shortened: as §1

[11] = compound: c1cc(OCCN2CCCCC2)cc(-c2n[nH]c3ccc(-c4nnc[nH]4)cc23)c1
Procedure, shortened: as §1

Measured: log2 fold change

SCLT1 (UniProt Q96NL6)
inactive: bafetinib 0.087 | [1] -0.009 | nilotinib -0.099 | [2] -0.043 | dasatinib -0.052 | [3] 0.041 | [4] 0.191 | mubritinib 0.098 | [5] -0.007 | [6] -0.057 | [7] -0.077 | entinostat -0.023 | vorinostat 0.064 | silmitasertib -0.01

RSL1D1 (UniProt O76021)
inactive: bafetinib 0.288 | [1] -0.027 | nilotinib 0.117 | [2] 0.109 | dasatinib 0.239 | [3] 0.264 | [4] -0.427 | [8] -0.18 | tipifarnib 0.15 | mubritinib -0.244 | [5] -0.001 | [9] 0.207 | [6] 0.339 | [7] 0.188 | entinostat -0.133 | vorinostat -0.016 | citarinostat -0.105 | silmitasertib 0.329 | [10] 0.409 | [11] -0.265

SDCBP isoform 2 (UniProt O00560)
Sequence of UniProt O00560 (O00560 whole entry, looked up): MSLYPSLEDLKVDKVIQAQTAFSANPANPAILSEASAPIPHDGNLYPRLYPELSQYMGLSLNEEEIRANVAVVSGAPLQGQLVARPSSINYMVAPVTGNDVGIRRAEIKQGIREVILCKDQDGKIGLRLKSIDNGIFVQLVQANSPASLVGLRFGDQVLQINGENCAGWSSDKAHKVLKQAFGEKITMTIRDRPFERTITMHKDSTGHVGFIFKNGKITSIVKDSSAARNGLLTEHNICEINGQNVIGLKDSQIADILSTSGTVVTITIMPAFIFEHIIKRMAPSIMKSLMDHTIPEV
inactive: bafetinib -0.298 | [1] -0.066 | nilotinib 0.108 | [2] -0.219 | dasatinib -0.083 | [3] -0.205 | [8] -0.085 | tipifarnib 0.109 | mubritinib 0.033 | [5] -0.038 | [6] -0.286 | entinostat 0.004 | vorinostat -0.01 | citarinostat 0.024 | silmitasertib 0.124 | [10] -0.041 | [11] 0.097

SELENOH (UniProt Q8IZQ5)
inactive: bafetinib 0.042 | [1] 0.21 | nilotinib -0.02 | [2] 0.011 | dasatinib 0.076 | [3] 0.012 | [4] -0.039 | [8] 0.036 | tipifarnib -0.01 | mubritinib -0.009 | [5] 0.227 | [9] 0.194 | [6] 0.011 | [7] 0.049 | entinostat 0.066 | vorinostat -0.007 | citarinostat 0.067 | silmitasertib 0.011 | [10] 0.038 | [11] 0.053

RALY (UniProt Q9UKM9)
inactive: bafetinib 0.077 | [1] -0.069 | nilotinib -0.029 | [2] 0.051 | dasatinib 0.249 | [3] -0.151 | [4] -0.596 | [8] -0.011 | tipifarnib -0.118 | mubritinib -0.257 | [5] -0.039 | [9] 0.071 | [6] 0.353 | [7] 0.026 | entinostat -0.02 | vorinostat -0.105 | citarinostat -0.064 | silmitasertib 0.128 | [10] 0.072 | [11] -0.106

SF3B5 (UniProt Q9BWJ5)
inactive: bafetinib -0.115 | [1] -0.056 | nilotinib 0.029 | [2] 0.008 | dasatinib -0.189 | [3] -0.064 | tipifarnib -0.018 | mubritinib -0.043 | [5] 0.081 | [9] 0.043 | [6] -0.034 | [7] 0.038 | entinostat 0.116 | vorinostat -0.004 | citarinostat -0.016 | silmitasertib 0.016 | [10] -0.127 | [11] 0

RHEB (UniProt Q15382)
inactive: bafetinib 0.01 | [1] 0.004 | nilotinib -0.027 | [2] 0.001 | dasatinib 0.004 | [3] 0.04 | [4] 0.035 | [8] 0.001 | tipifarnib -0.042 | mubritinib 0.004 | [5] -0.042 | [9] -0.014 | [6] -0.058 | [7] -0.029 | entinostat -0.012 | vorinostat 0.002 | citarinostat 0.022 | silmitasertib -0.033 | [10] -0.038 | [11] -0.025

RNF185 (UniProt Q96GF1)
inactive: bafetinib 0.189 | [1] -0.037 | nilotinib -0.027 | [2] -0.001 | [3] -0.022 | [4] 0.089 | [8] 0.218 | tipifarnib 0.045 | mubritinib 0.057 | [9] -0.022 | [6] -0.072 | [7] -0.139 | vorinostat -0.28 | citarinostat -0.135 | silmitasertib 0.001 | [11] 0.072

RPTOR (UniProt Q8N122)
Sequence of UniProt Q8N122 (Q8N122 whole entry, looked up): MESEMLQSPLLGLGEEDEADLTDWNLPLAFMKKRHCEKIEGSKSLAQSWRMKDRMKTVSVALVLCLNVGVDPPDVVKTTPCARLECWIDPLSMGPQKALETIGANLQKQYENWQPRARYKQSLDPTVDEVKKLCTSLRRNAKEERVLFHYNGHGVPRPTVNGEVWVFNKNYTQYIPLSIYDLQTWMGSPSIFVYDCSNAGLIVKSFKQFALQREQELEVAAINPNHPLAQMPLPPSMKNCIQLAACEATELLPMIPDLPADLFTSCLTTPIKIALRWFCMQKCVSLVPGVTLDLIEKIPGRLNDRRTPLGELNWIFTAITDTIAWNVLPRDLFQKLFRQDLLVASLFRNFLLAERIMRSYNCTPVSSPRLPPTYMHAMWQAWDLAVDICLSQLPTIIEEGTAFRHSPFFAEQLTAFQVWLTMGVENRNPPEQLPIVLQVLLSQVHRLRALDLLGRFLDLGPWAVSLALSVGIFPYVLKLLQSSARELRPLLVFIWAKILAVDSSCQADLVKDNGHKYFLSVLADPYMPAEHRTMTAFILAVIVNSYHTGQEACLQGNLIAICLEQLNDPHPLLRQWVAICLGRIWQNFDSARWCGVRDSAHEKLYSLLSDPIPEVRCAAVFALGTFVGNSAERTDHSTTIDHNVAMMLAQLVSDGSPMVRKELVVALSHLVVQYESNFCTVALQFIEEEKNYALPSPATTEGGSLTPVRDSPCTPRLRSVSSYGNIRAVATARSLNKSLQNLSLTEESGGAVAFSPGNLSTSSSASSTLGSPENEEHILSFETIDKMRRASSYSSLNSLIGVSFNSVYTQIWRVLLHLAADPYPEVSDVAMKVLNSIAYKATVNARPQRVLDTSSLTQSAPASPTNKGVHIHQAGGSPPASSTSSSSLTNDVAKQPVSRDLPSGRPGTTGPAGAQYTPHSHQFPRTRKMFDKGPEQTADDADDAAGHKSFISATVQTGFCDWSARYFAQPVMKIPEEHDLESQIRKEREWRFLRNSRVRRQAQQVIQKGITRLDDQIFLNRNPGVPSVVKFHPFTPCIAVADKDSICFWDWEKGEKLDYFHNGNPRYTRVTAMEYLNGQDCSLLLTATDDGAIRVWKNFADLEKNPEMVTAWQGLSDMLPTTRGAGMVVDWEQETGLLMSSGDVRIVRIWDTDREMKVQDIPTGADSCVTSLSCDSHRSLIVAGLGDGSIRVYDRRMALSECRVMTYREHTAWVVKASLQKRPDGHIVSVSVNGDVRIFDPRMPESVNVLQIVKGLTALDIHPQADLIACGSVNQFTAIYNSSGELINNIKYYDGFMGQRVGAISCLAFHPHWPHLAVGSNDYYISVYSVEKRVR
active: [6] -0.243
inactive: bafetinib -0.005 | [1] 0.034 | nilotinib -0.085 | [2] -0.103 | dasatinib -0.103 | [3] -0.045 | [4] -0.107 | [8] 0.009 | tipifarnib -0.062 | mubritinib 0.033 | [5] -0.026 | [9] -0.139 | [7] -0.021 | entinostat 0.009 | vorinostat 0.007 | citarinostat 0.056 | silmitasertib 0.085 | [10] -0.025 | [11] -0.008

RRAGB (UniProt Q5VZM2)
Sequence of UniProt Q5VZM2 (Q5VZM2 whole entry, looked up): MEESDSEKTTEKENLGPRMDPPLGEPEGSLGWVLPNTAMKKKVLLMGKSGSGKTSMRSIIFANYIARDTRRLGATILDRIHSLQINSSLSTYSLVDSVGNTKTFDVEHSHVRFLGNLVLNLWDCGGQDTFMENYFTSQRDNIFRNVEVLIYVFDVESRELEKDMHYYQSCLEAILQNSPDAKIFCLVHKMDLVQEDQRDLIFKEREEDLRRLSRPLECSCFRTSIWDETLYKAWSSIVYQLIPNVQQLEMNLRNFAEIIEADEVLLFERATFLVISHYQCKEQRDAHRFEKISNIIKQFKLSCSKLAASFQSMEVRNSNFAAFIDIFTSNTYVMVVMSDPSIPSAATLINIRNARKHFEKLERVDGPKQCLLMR
inactive: bafetinib -0.079 | [1] -0.045 | nilotinib 0.031 | [2] -0.003 | dasatinib 0.041 | [3] 0.009 | [4] 0.06 | [8] 0.043 | tipifarnib -0.025 | mubritinib 0.037 | [5] 0.112 | [9] -0.017 | [7] 0.023 | entinostat 0.012 | vorinostat 0.018 | citarinostat -0.006 | silmitasertib 0.031 | [10] 0.008 | [11] 0.05
active: [6] -0.317

RAB3D (UniProt O95716)
inactive: bafetinib -0.142 | [1] -0.052 | nilotinib 0.01 | [2] 0.066 | dasatinib 0.221 | [3] -0.116 | [4] 0.075 | [8] -0.201 | tipifarnib 0.065 | mubritinib 0.285 | [9] 0.113 | [6] 0.032 | [7] -0.007 | vorinostat -0.126 | citarinostat 0.055 | silmitasertib 0.027 | [11] 0.051

RPS6KA3 (UniProt P51812)
Sequence of UniProt P51812 (P51812 whole entry, looked up): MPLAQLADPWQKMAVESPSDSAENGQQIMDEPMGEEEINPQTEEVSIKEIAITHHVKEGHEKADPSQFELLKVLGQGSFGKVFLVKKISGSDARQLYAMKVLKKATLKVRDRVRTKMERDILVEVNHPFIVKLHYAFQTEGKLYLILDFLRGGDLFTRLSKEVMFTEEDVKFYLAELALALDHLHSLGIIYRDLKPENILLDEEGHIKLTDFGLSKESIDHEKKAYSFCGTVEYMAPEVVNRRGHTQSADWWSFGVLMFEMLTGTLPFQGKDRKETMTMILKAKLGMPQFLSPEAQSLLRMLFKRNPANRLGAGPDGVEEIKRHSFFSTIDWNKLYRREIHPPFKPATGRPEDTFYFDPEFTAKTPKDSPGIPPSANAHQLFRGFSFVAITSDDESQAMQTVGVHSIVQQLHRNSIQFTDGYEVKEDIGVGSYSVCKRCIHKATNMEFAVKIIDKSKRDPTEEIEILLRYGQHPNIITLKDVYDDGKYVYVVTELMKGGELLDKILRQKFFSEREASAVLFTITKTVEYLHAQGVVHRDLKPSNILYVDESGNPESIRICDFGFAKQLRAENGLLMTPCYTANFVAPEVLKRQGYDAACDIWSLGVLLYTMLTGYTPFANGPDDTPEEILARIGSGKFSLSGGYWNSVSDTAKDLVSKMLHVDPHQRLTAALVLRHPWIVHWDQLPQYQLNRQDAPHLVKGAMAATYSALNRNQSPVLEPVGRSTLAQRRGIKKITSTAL
active: [2] -0.798
inactive: bafetinib -0.065 | [1] 0.046 | nilotinib 0.035 | dasatinib -0.195 | [3] -0.019 | [4] -0.022 | [8] 0.031 | tipifarnib -0.028 | mubritinib 0.02 | [5] -0.076 | [9] -0.177 | [6] -0.203 | [7] -0.029 | entinostat 0.044 | vorinostat 0.048 | citarinostat 0.079 | silmitasertib -0.038 | [10] -0.046 | [11] -0.241

SEPTIN5 (UniProt G3XAH0)
inactive: bafetinib -0.038 | [1] -0.013 | nilotinib -0.05 | [2] -0.024 | dasatinib -0.049 | [3] -0.008 | [4] -0.05 | [8] 0.082 | tipifarnib 0.006 | mubritinib -0.011 | [5] 0.008 | [9] 0.004 | [6] -0.142 | [7] 0.016 | entinostat -0.031 | vorinostat 0.16 | silmitasertib -0.023 | [10] -0.028

SHROOM2 (UniProt Q13796)
inactive: bafetinib -0.091 | [1] -0.02 | nilotinib 0.082 | [2] 0.011 | dasatinib 0.166 | [3] -0.043 | [4] 0.163 | tipifarnib -0.022 | mubritinib 0.258 | [5] 0.024 | [9] -0.09 | [6] 0.275 | [7] 0.006 | entinostat -0.037 | vorinostat 0.068 | citarinostat 0.057 | silmitasertib -0.141 | [10] -0.088 | [11] 0.057

RB1CC1 (UniProt Q8TDY2)
Sequence of UniProt Q8TDY2 (Q8TDY2 whole entry, looked up): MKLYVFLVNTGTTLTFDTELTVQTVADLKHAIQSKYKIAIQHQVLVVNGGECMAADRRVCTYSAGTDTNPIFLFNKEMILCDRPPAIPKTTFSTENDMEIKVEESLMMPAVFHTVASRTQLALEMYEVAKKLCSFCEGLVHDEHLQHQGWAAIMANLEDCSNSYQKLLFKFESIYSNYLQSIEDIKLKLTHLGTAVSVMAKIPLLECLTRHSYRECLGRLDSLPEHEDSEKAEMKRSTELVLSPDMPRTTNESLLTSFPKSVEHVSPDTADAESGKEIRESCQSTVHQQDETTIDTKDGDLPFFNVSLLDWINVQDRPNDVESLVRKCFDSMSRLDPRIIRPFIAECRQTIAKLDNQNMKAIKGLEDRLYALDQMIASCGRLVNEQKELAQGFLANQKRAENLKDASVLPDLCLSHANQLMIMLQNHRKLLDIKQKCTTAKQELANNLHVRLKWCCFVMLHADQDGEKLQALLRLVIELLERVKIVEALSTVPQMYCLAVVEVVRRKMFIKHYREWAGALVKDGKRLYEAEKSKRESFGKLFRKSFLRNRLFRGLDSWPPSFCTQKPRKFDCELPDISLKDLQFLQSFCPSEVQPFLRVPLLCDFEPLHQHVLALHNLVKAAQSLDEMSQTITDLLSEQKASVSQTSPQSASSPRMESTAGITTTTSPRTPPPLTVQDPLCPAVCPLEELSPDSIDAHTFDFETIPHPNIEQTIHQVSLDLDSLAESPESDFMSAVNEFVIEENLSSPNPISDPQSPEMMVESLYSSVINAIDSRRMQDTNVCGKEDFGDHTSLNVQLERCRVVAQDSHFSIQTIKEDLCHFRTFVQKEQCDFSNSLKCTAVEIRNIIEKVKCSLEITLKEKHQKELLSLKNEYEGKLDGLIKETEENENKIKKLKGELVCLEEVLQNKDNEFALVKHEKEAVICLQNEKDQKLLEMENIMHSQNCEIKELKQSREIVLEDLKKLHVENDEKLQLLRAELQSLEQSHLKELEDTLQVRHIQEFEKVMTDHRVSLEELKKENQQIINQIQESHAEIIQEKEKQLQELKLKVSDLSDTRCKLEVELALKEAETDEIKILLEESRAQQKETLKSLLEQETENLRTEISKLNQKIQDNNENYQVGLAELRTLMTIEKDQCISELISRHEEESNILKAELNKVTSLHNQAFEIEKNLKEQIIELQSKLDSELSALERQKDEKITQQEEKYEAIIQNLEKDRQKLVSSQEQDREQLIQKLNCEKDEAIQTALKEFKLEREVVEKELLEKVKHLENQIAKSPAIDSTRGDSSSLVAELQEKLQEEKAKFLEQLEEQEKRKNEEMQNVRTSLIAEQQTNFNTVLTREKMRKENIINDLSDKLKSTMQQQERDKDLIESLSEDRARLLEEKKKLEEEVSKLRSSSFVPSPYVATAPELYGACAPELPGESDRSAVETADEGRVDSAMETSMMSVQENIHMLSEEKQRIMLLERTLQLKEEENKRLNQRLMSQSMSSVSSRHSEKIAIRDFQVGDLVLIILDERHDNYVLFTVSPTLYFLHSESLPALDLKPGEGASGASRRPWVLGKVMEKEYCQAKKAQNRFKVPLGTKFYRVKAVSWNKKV
inactive: bafetinib -0.037 | [1] 0.014 | nilotinib 0.009 | [2] 0.078 | dasatinib -0.103 | [3] -0.012 | [4] 0.029 | [8] 0.017 | tipifarnib -0.069 | mubritinib 0.026 | [5] 0.009 | [9] 0.124 | [6] 0.126 | [7] -0.022 | entinostat 0.001 | vorinostat 0.047 | citarinostat 0.114 | silmitasertib -0.08 | [10] -0.077 | [11] 0.111

RNF167 (UniProt Q9H6Y7)
inactive: bafetinib -0.049 | [1] -0.012 | nilotinib 0.049 | [2] -0.014 | dasatinib 0.039 | [3] 0.025 | [4] -0.068 | [8] 0.032 | tipifarnib 0.008 | mubritinib 0.001 | [5] 0.015 | [9] -0.062 | [6] -0.278 | [7] -0.03 | entinostat -0.032 | vorinostat 0.014 | silmitasertib 0.095 | [10] -0.028

SAMD4B (UniProt Q5PRF9)
Sequence of UniProt Q5PRF9 (Q5PRF9 whole entry, looked up): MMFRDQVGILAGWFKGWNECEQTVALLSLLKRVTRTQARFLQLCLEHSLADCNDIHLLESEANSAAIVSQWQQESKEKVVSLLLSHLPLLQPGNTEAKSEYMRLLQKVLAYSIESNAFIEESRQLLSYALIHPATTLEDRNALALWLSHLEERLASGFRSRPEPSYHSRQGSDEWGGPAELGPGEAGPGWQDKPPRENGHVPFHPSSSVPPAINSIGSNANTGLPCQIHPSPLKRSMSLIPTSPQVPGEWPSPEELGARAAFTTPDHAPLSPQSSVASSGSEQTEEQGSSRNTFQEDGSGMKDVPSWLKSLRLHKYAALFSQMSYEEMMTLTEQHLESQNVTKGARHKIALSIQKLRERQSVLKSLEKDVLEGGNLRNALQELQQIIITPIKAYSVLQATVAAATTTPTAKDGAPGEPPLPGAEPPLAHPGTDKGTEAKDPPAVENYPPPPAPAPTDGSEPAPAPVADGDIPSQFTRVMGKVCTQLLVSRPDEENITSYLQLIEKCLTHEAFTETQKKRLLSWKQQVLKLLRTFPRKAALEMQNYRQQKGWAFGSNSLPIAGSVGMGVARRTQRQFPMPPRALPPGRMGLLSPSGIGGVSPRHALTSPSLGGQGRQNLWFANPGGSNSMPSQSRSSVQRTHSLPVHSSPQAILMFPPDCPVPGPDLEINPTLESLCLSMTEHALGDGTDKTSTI
inactive: bafetinib -0.436 | [1] 0.125 | nilotinib -0.167 | [2] -0.312 | dasatinib -0.296 | [3] 0.002 | [4] -0.072 | [8] -0.042 | tipifarnib 0.09 | [5] -0.459 | entinostat 0.133 | vorinostat -0.069 | [10] 0.067
